Assay results taken from PubChem BioAssay AID1159580 (chemical genetic matrix, 2015).
Hit rate of the full screen: of about 5,500 compounds, about 2,000 (36%) were called active. Inconclusive results (about 18%) are left out. Some of the results follow. A number with no mark means an inactive call. Cut-off read from the data, not from the text of the source: active = normalized growth mostly below about 0.91 (no sharp cut-off); inconclusive = no clear call, values can overlap the other calls; inactive = mostly above about 0.92.

Assay: chemical genetic growth profiling, strain panel (AID 1159580);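 note: tested at 20 µM; growth read once vehicle control cultures reached saturation at 30 °C; 1 = growth at the plate median or of vehicle wells; lower values mean less growth of the strain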
Details: S. cerevisiae deletion strains, growth OD
[1] = locus YAR019C, strain CDC15, hits give low values
[2] = locus YBL105C, strain PKC1, hits give low values
[3] = locus YBR135W, strain CKS1, hits give low values
[4] = locus YBR136W, strain MEC1, hits give low values
[5] = locus YBR160W, strain CDC28, hits give low values
[6] = locus YDL017W, strain CDC7, hits give low values
[7] = locus YDL028C, strain MPS1, hits give low values
[8] = locus YDL101C, strain DUN1, hits give low values
[9] = locus YDL108W, strain KIN28, hits give low values
[10] = locus YDL132W, strain cdc53, hits give low values
[11] = locus YDL214C, strain PRR2, hits give low values
[12] = locus YDR052C, strain DBF4, hits give low values
[13] = locus YDR054C, strain cdc34, hits give low values
[14] = locus YDR226W, strain ADK1, hits give low values
[15] = locus YDR477W, strain SNF1, hits give low values
[16] = locus YER123W, strain YCK3, hits give low values
[17] = locus YER133W, strain GLC7, hits give low values
[18] = locus YFL009W, strain cdc4, hits give low values
[19] = locus YFL029C, strain CAK1, hits give low values
[20] = locus YFR003C, strain YPI1, hits give low values
[21] = locus YFR019W, strain FAB1, hits give low values
[22] = locus YFR028C, strain CDC14, hits give low values
[23] = locus YGR040W, strain KSS1, hits give low values
[24] = locus YGR052W, strain FMP48, hits give low values
[25] = locus YGR092W, strain DBF2, hits give low values
[26] = locus YHR030C, strain SLT2, hits give low values
[27] = locus YHR079C, strain IRE1, hits give low values
[28] = locus YHR082C, strain KSP1, hits give low values
[29] = locus YHR205W, strain SCH9, hits give low values
[30] = locus YIL147C, strain SLN1, hits give low values
[31] = locus YJL095W, strain BCK1, hits give low values
[32] = locus YJL157C, strain FAR1, hits give low values
[33] = locus YJR016C, strain ILV3, hits give low values
[34] = locus YJR066W, strain TOR1 (second series), hits give low values
[35] = locus YJR066W, strain TOR1, hits give low values
[36] = locus YKL048C, strain ELM1, hits give low values
[37] = locus YKL067W, strain YNK1, hits give low values
[38] = locus YKL101W, strain HSL1, hits give low values
[39] = locus YKL193C, strain SDS22, hits give low values
[40] = locus YKL203C, strain TOR2, hits give low values
[41] = locus YLR113W, strain HOG1, hits give low values
[42] = locus YLR133W, strain CKI1, hits give low values
[43] = locus YLR403W, strain SFP1, hits give low values
[44] = locus YML070W, strain DAK1, hits give low values
[45] = locus YMR001C, strain CDC5, hits give low values
[46] = locus YMR205C, strain PFK2 (second series), hits give low values
[47] = locus YMR277W, strain FCP1, hits give low values
[48] = locus YNL006W, strain LST8, hits give low values
[49] = locus YNL020C, strain ARK1, hits give low values
[50] = locus YNL161W, strain CBK1, hits give low values
[51] = locus YNL183C, strain NPR1, hits give low values
[52] = locus YNL207W, strain RIO2, hits give low values
[53] = locus YNL222W, strain SSU72, hits give low values
[54] = locus YNL307C, strain MCK1 (second series), hits give low values
[55] = locus YOL078W, strain AVO1, hits give low values
[56] = locus YOL136C, strain PFK27, hits give low values
[57] = locus YOR061W, strain CKA2, hits give low values
[58] = locus YOR119C, strain RIO1, hits give low values
[59] = locus YOR231W, strain MKK1, hits give low values
[60] = locus YOR329C, strain SCD5, hits give low values
[61] = locus YPL031C, strain PHO85, hits give low values
[62] = locus YPL153C, strain RAD53, hits give low values
[63] = locus YPL204W, strain HRR25, hits give low values
[64] = locus YPL209C, strain IPL1, hits give low values
[65] = locus YPL256C, strain CLN2, hits give low values
[66] = locus YPR025C, strain CCL1, hits give low values
[67] = locus YPR106W, strain ISR1, hits give low values
[68] = locus YPR111W, strain DBF20, hits give low values
[69] = strain NNK1, hits give low values
[70] = strain TSCII, hits give low values

Question: Which results are given for `COc1ccc(CC2CCC(=NOC(=O)c3c(Cl)cccc3Cl)CC2)cc1` (stereo unspecified)?
Answer: normalized growth [1]: 1.03; normalized growth [2]: 1.06 [resistant] (active); normalized growth [3]: 1.04; normalized growth [4]: 1.05; normalized growth [5]: 1.05; normalized growth [6]: 1.04; normalized growth [7]: 1.04; normalized growth [8]: 0.994; normalized growth [9]: 1.04; normalized growth [10]: 1.01; normalized growth [11]: 0.948; normalized growth [12]: 0.99; normalized growth [13]: 1.02; normalized growth [14]: 1.02; normalized growth [15]: 0.956; normalized growth [16]: 0.938; normalized growth [17]: 0.949; normalized growth [18]: 1.02; normalized growth [19]: 1.03; normalized growth [20]: 1.04; normalized growth [21]: 0.971; normalized growth [22]: 1; normalized growth [23]: 0.957; normalized growth [24]: 0.98; normalized growth [25]: 1.01; normalized growth [26]: 0.829 (active); normalized growth [27]: 1; normalized growth [28]: 1.03; normalized growth [29]: 1; normalized growth [30]: 1.04; normalized growth [31]: 0.984; normalized growth [32]: 0.962; normalized growth [33]: 1.01; normalized growth [34]: 0.928; normalized growth [35]: 1.06; normalized growth [36]: 0.976; normalized growth [37]: 0.959; normalized growth [38]: 0.966; normalized growth [39]: 1.02; normalized growth [40]: 1.01; normalized growth [41]: 0.854 (active); normalized growth [42]: 0.98; normalized growth [43]: 1.01; normalized growth [44]: 0.953; normalized growth [45]: 1.03; normalized growth [46]: 0.962; normalized growth [47]: 1.02; normalized growth [48]: 1.05; normalized growth [49]: 0.977; normalized growth [50]: 1.05; normalized growth [51]: 1.05; normalized growth [52]: 1.01; normalized growth [53]: 1.06; normalized growth [54]: 0.963; normalized growth [55]: 1.03; normalized growth [56]: 0.961; normalized growth [57]: 0.971; normalized growth [58]: 1.03; normalized growth [59]: 1.02; normalized growth [60]: 1.05; normalized growth [61]: 0.952; normalized growth [62]: 0.948; normalized growth [63]: 0.929; normalized growth [64]: 1.04; normalized growth [65]: 0.941; normalized growth [66]: 1.06 [resistant] (active); normalized growth [67]: 1.04; normalized growth [68]: 1.04; normalized growth [69]: 1.03; normalized growth [70]: 1.02

Question: Which normalized growth [1] does the source give for `COc1ccc(CC2CCC(=NOC(=O)c3ccc(C(C)(C)C)cc3)CC2)cc1` (stereo unspecified) here?
Answer: 0.991

Question: And the normalized growth [2]?
Answer: 1.01

Question: What about the normalized growth [3] of the same compound?
Answer: 0.988

Question: What about the normalized growth [4] of the same compound?
Answer: 0.985

Question: And the normalized growth [5]?
Answer: 0.993

Question: What about the normalized growth [6] of the same compound?
Answer: 0.982

Question: What about the normalized growth [7] of the same compound?
Answer: 0.984

Question: And the normalized growth [8]?
Answer: 0.977

Question: What about the normalized growth [9] of the same compound?
Answer: 0.984

Question: What about the normalized growth [10] of the same compound?
Answer: 0.977

Question: What about the normalized growth [11] of the same compound?
Answer: 0.947

Question: And the normalized growth [12]?
Answer: 0.975

Question: And the normalized growth [13]?
Answer: 0.98

Question: What about the normalized growth [14] of the same compound?
Answer: 0.979

Question: And the normalized growth [15]?
Answer: 0.946

Question: What about the normalized growth [16] of the same compound?
Answer: 0.927

Question: What about the normalized growth [17] of the same compound?
Answer: 0.936

Question: What about the normalized growth [18] of the same compound?
Answer: 0.969

Question: And the normalized growth [19]?
Answer: 0.988

Question: And the normalized growth [20]?
Answer: 0.983

Question: What about the normalized growth [21] of the same compound?
Answer: 0.972

Question: And the normalized growth [22]?
Answer: 0.975

Question: What about the normalized growth [23] of the same compound?
Answer: 0.936

Question: What about the normalized growth [24] of the same compound?
Answer: 0.958

Question: And the normalized growth [25]?
Answer: 0.999

Question: What about the normalized growth [26] of the same compound?
Answer: 0.828 (active)

Question: What about the normalized growth [27] of the same compound?
Answer: 0.999

Question: And the normalized growth [28]?
Answer: 1.01

Question: What about the normalized growth [29] of the same compound?
Answer: 0.999

Question: What about the normalized growth [30] of the same compound?
Answer: 0.978

Question: And the normalized growth [31]?
Answer: 0.952

Question: And the normalized growth (locus YJL128C, strain PBS2, hits give low values)?
Answer: 0.993

Question: What about the normalized growth [32] of the same compound?
Answer: 0.955

Question: And the normalized growth [33]?
Answer: 0.99

Question: And the normalized growth [34]?
Answer: 0.909

Question: And the normalized growth [35]?
Answer: 1.06

Question: What about the normalized growth [36] of the same compound?
Answer: 0.953

Question: And the normalized growth [37]?
Answer: 0.951

Question: What about the normalized growth [38] of the same compound?
Answer: 0.941

Question: And the normalized growth [39]?
Answer: 0.987

Question: And the normalized growth [40]?
Answer: 1.01

Question: And the normalized growth [41]?
Answer: 0.844 (active)

Question: What about the normalized growth [42] of the same compound?
Answer: 0.961

Question: And the normalized growth [43]?
Answer: 1.01

Question: And the normalized growth [44]?
Answer: 0.93

Question: And the normalized growth [45]?
Answer: 0.986

Question: What about the normalized growth [46] of the same compound?
Answer: 0.959

Question: And the normalized growth [47]?
Answer: 0.976

Question: What about the normalized growth [48] of the same compound?
Answer: 1

Question: What about the normalized growth [49] of the same compound?
Answer: 0.964

Question: And the normalized growth [50]?
Answer: 0.994

Question: What about the normalized growth [51] of the same compound?
Answer: 1.06

Question: And the normalized growth [52]?
Answer: 0.973

Question: What about the normalized growth [53] of the same compound?
Answer: 0.993

Question: What about the normalized growth [54] of the same compound?
Answer: 0.94

Question: And the normalized growth [55]?
Answer: 0.988

Question: What about the normalized growth [56] of the same compound?
Answer: 0.956

Question: What about the normalized growth [57] of the same compound?
Answer: 0.963

Question: And the normalized growth [58]?
Answer: 1.02

Question: And the normalized growth [59]?
Answer: 0.975

Question: And the normalized growth [60]?
Answer: 0.998

Question: And the normalized growth [61]?
Answer: 0.937

Question: And the normalized growth [62]?
Answer: 0.924

Question: And the normalized growth [63]?
Answer: 0.916

Question: What about the normalized growth [64] of the same compound?
Answer: 0.988

Question: And the normalized growth [65]?
Answer: 0.881

Question: And the normalized growth [66]?
Answer: 0.999

Question: And the normalized growth [67]?
Answer: 0.986

Question: And the normalized growth [68]?
Answer: 0.98

Question: And the normalized growth [69]?
Answer: 0.977

Question: What about the normalized growth [70] of the same compound?
Answer: 0.978
